High-throughput results from PubChem.
TWEAK Fn14 block = inhibitors of TWEAK-Fn14 interaction signaling; inhibition, % at 10 µM; actives 2% (n = 360,000); AID 1159606; TWEAK-stimulated Fn14 reporter cells, luciferase luminescence, 8 h; in the data active = inhibition above about 50%
HIF-2a block = HIF-2a inhibition | 786-0 RCC cells HIF-2a reporter, luciferase luminescence, overnight | inhibition, % at 18.8 µM | actives 0.72% (n = 360,000) | AID 624352;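 active = inhibition of the luminescence signal of 40% or more relative to plate controls, in a single-dose primary screen at 18.75 µM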
Peg3 promoter = inhibitors of Peg3 promoter. actives 1.7% (n = 360,000). inhibition, % at 20 µM. HeLa PEG-Prom luciferase reporter, luminescence, overnight;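 active = inhibition of at least 50% at 20 µM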
TROY NFkB inh = TROY signaling inhibition; Q293 LMP1-TROYcd NF-kB luciferase reporter, 4 h; inhibition, % at 10 µM; actives 0.98% (n = 360,000); AID 1347056;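 active = compounds whose plate-normalised and pattern-corrected inhibition of the luciferase reporter signal at the single screening dose is 50% or more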
KKLEB cytotox = reduces viability of KKLEB cystic fibrosis airway cells | KKLEB CF airway cells viability, ATPlite luminescence, overnight; active compounds read low; cells stimulated with P. aeruginosa culture filtrate | activity change (cytotoxicity), % at 5 µM | actives 0.36% (n = 360,000) | AID 602141;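 active = corrected activity change at or below -50% at 5 µM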
CF NFkB block = blocks PAF-induced NF-kB reporter in cystic fibrosis cells; inhibition, % at 5 µM; KKLEB NF-kB-GFP reporter, GFP fluorescence overnight; actives 0.86% (n = 360,000);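 active = at least 50% inhibition at 5 µM, scaled per plate between neutral and stimulator controls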;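 also: PAF is a Pseudomonas aeruginosa culture filtrate used as stimulus; plate controls were PAF-stimulated DMSO wells for no effect and unstimulated DMSO wells for full effect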
* hit, by the source's call; x = no result given. Compounds with a hit are over-represented: about 4% of the library has one in this group of screens.

SMILES | TWEAK Fn14 block | HIF-2a block | Peg3 promoter | TROY NFkB inh | KKLEB cytotox | CF NFkB block
O=C(CN1C2CCCC1CC(NC(=O)c1ccccc1)C2)Nc1ccccc1C(F)(F)F (configuration not stated) | 39 | -7 | 18 | 51* | -9 | -5
Nc1ccn(C(C=O)CC(C=O)CO)c(=O)n1 (configuration not stated) | 11 | -14 | -32 | 9 | -3 | -13
Cc1ccccc1NCC(=O)N/N=C/C(Br)=C/c1ccccc1 | 58* | -116 | -15 | 20 | 1 | 2
CCc1ccc(C(=O)/C=C/c2cnn(C)c2C)s1 | 60* | -201 | -161 | 67* | 10 | -18
Cc1nc2ccc(NC(=O)c3ccc(S(=O)(=O)N(C)c4ccccc4)cc3)cc2s1 | 58* | 23 | 67* | 56* | 19 | 2
COc1ccccc1CNc1nc(NCCN2CCNC2=O)c2sccc2n1 | -74 | 8 | 10 | 16 | -16 | 7
CCOC(=O)[C@]12CCCC=C1N(Cc1ccccc1)C(=O)[C@H](CC(=O)NCCCOC)C2 | x | 9 | x | x | x | x
C[C@H](CO)N1C[C@H](C)[C@@H](CN(C)Cc2ccc(C(=O)O)cc2)Oc2c(cccc2N(C)C)C1=O | -4 | 1 | 4 | -13 | 7 | -5
Cc1ccccc1NC1=NC(=S)N(c2ccccc2)C12CCCCC2 | 10 | 28 | 36 | 62* | 3 | -45
C=CCOc1cccc(C2/C(=C(\O)c3ccc4c(c3)OCCO4)C(=O)C(=O)N2CCN2CCOCC2)c1 (configuration not stated) | -16 | 6 | -1 | -22 | 5 | -11
N#C/C(=C\Nc1ccc2c(c1)OCCO2)c1nc(-c2ccccc2)cs1 | -42 | -1 | 10 | 7 | -76* | 77*
COc1cc([C@@H]2c3cc4c(cc3[C@@H](O)[C@H]3COC(=O)[C@H]23)OCO4)cc(OC)c1O[Si](C)(C)C(C)(C)C | 6 | 3 | 39 | 12 | 5 | 24
Cc1cc(C(=O)COC(=O)c2cccnc2Cl)c(C)n1CC1CCCO1 (configuration not stated) | 99* | -13 | 48 | 88* | -18 | -4
Cc1ccc(S(=O)(=O)N2CCN(c3cc4c(cc3[N+](=O)[O-])n(C)c(=O)n4C)CC2)cc1 | 35 | -37 | 39 | 51* | -2 | -11
Cc1cc(C)cc(OCc2nc3ncc(Br)cc3[nH]2)c1 | 4 | 18 | 21 | 19 | -50* | 35
CS(=O)(=O)c1ccc(C(=O)OCC(=O)N2CCN(CCC3CCCCC3)CC2)cc1[N+](=O)[O-] | 79* | 80* | 97* | 34 | -85* | 101*
COCCNc1nc(N)c([N+](=O)[O-])c(NC2CCCCC2)n1 | 0 | -117 | -11 | -5 | -10 | 19
COc1ccc(/C=N/Nc2snc(SC)c2C#N)cc1OC | -1 | -240 | -269 | -26 | -1 | 3
COC(=O)c1sccc1NC(=O)c1cccc(F)c1 | 1 | 6 | 19 | 13 | -3 | -12
COC(=O)[C@]12CCCCC=C1N(CCc1ccc(OC)c(OC)c1)C(=O)[C@H](CC(=O)NCc1cccc3ccccc13)C2 | x | 5 | x | x | x | x
CC(NC(=O)C(C)N1CCN(S(=O)(=O)c2ccccc2)CC1)c1ccccc1 (configuration not stated) | 1 | -5 | 8 | -12 | -3 | 0
Cc1nn(-c2ccccc2)c(Cl)c1/C=N/NC(=O)c1[nH]ncc1Br | 53* | -150 | -122 | 28 | -28 | 26
COc1ccc(OCCCC(=O)OCC(=O)N2CCN(S(=O)(=O)c3ccc(C)cc3C)CC2)cc1 | -9 | 1 | 10 | -11 | 9 | 16
OC(CNCCc1ccc(C(F)(F)F)cc1)COc1cccc2ccccc12 (configuration not stated) | 4 | 21 | 90* | 5 | -10 | 10
Cc1ccc(S(=O)(=O)N2[C@@H](c3ccc(Br)cc3)C(C(=O)O)=CC[C@H]2c2ccc(C(C)C)cc2)cc1 | 21 | 2 | 25 | 70* | 6 | 48
SMILES | TWEAK Fn14 block | HIF-2a block | Peg3 promoter | TROY NFkB inh | KKLEB cytotox | CF NFkB block
O=C(Nc1ccc(Cl)c(Cl)c1)Nc1ccc(N2CCCC2)c(S(=O)(=O)Nc2ccccc2Cl)c1 | 68* | -21 | 58* | 21 | -54* | 62*
Cc1ccc(C(=O)Nc2ccccc2C(=O)O)cc1S(=O)(=O)Nc1ccc(Br)cc1 | 6 | 4 | 3 | 51* | -9 | -16
CN(C)S(=O)(=O)Oc1ccsc1C(=O)Nc1ccc(Cl)c(Cl)c1 | 22 | -23 | 8 | -1 | -4 | 12
O=C(/C=C/c1ccccc1)Nc1nc(-c2ccncc2)cs1 | 30 | -95 | -13 | 53* | -15 | -32
COc1cc(NC(=O)CCc2c(C)[nH]c(=O)c(C#N)c2C)cc(OC)c1 | -7 | 7 | 4 | 2 | 5 | 4
CCN1/C(=C2\SC(=S)N(Cc3ccccc3)C2=O)Sc2ccccc21 | -1 | 18 | 1 | 11 | 2 | -4
CCOC(=O)C1CCCN(C(=O)c2cc(CN3C(=O)c4ccccc4C3=O)ccc2OC)C1 (configuration not stated) | -20 | -6 | 10 | -4 | 2 | -2
CSc1ccc(/C=N/NC(=O)c2ccc(-n3cnnn3)cc2)cc1 | 55* | 3 | 7 | 35 | -6 | 17
Cc1sc(NC(=O)c2sc3nc4c(C)cccc4cc3c2N)c(C#N)c1C | 16 | -14 | -3 | 10 | 1 | -20
CCOC1=C2CN(S(=O)(=O)c3ccc(C)cc3)C(c3ccccc3)CC2N(S(=O)(=O)c2ccc(C)cc2)C(c2ccc(Br)cc2)C1 (configuration not stated) | x | 2 | x | x | x | x
COc1c2c(cc3oc(=O)c4c5ccc(O)cc5oc4c13)OC(C)(C)CC2 | 77* | -249 | -263 | 77* | -20 | 1
O=C(Nc1ccc(Cl)c(Cl)c1)Nc1ccccc1O | 19 | -345 | -272 | 2 | 17 | 19
C#CCOCCOCCOCCNc1nc(N2CCOCC2)nc(N2CCN(C(=O)CCCCCCCCCCNC(=O)[C@@H]([C@H](C)CC)n3cc(CCCCCN)nn3)CC2)n1 | -39 | -2 | 53* | -2 | 8 | 1
CCCCC[C@H](O)/C=C/[C@H]1CCC(=O)[C@@H]1CCCCCCC(=O)N1CCCCC1CO (some centres not stated) | 31 | 2 | 63* | 37 | 4 | 37
CCCN(CC1CC1)C(=O)CSc1ncnc2sccc12 | -20 | -8 | -1 | -22 | -7 | -3
COC(=O)c1ccc2nc(NC(=O)C3CCCCC3)sc2c1 | -33 | 24 | -202 | -55 | -3 | -10
C=CCN1C(=O)/C(=C/c2ccc(OC(C)=O)c(OCC)c2[N+](=O)[O-])SC1=S | 60* | -133 | -49 | 43 | -44 | 54*
OC(c1ccccc1)(c1ccccc1)c1nccn1-c1ccccc1 | 11 | 15 | 20 | 10 | 2 | -5
